Assay outcomes (PubChem BioAssay)
ALDH1A1 block – inhibitors of human aldehyde dehydrogenase 1A1; P00352; Purified ALDH1A1, NADH fluorescence, propionaldehyde substrate; Potency, µM (series often up to 75.3 µM), for the others: top-dose activity, negative = inhibition, hits mostly inhibitors; hit rate 7.3% among 220,000;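 further: potency means the concentration at half of the fitted maximal effect; plate controls were no enzyme wells and a reference inhibitor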
Target sequence (P00352 whole entry, looked up): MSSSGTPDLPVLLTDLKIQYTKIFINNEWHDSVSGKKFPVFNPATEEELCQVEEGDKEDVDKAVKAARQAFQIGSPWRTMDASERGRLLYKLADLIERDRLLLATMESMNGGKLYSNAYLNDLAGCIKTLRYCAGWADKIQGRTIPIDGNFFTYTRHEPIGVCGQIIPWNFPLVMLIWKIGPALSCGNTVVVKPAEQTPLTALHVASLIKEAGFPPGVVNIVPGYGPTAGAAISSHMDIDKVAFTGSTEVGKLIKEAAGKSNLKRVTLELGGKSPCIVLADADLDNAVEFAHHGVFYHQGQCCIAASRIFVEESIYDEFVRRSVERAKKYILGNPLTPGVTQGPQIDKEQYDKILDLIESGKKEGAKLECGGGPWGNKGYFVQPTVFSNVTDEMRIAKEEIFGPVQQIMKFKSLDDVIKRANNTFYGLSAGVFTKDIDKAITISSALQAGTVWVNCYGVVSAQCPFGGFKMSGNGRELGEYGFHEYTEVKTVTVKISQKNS
LMNA splice mod – changes lamin A minigene splicing in HeLa cells | HeLa LMNA splicing GFP/RFP minigene ratio, 48 h | Potency, µM (doses to about 46.1 µM), for inactives: top-dose ratio change, negative = inhibition, hits mostly inhibitors | hit rate 0.01% among 200,000; active means well fitted inhibition curve with a large enough effect in the signal ratio, with a control signal flat, not every such curve was filed as active; inconclusive means small, poorly fitted or top-dose-only effect, or effect the other way, or a change in a side signal; the % refers to the signal ratio; further: potency means the concentration at half of the fitted maximal effect
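S3 HeLa stable clones carrying a lamin A-EGFP splicing minigene plus DsRed2 were seeded at 600 cells/well in Opti-MEM with 2% FBS, pin-dosed and incubated 48 h at 37°C. Acumen cytometry (488 nm) gave the GFP/RFP total-intensity ratio.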
PNC assembly inh – inhibitors of perinucleolar compartment assembly; PC3M PTB-GFP, PNC prevalence imaging, 16 h; hits give low values; activity change (PNC), negative = inhibition, % at 10 µM; hit rate 3.1% among 140,000; AID 2417;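 active means readout at or below -70, meaning at least 70% loss of cells showing the perinucleolar compartment, a nuclear body marking cancer cells; inconclusive means readout between -30 and a set limit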;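 further: plate controls were DMSO wells for no effect and camptothecin positive control wells for full effect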
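PC3M cells stably expressing PTB-GFP, 750–1000 cells/well, treated 16 h at 37 °C with compound (23 nl of library stock), in duplicate. After paraformaldehyde fixation and Hoechst stain, imaged at 20x; PNC prevalence scored by image analysis.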
HPGD inh – HPGD (human) dehydrogenase inhibition; hit rate 4.3% among 150,000; Potency, µM, inactives show at the top dose activity change, negative = inhibition, hits mostly inhibitors; P15428; purified HPGD, NADH fluorescence kinetic, PGE2 substrate; further: potency means the concentration at half of the fitted maximal effect
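20 nM HPGD preincubated 15 min at room temperature with compound in 50 mM Tris-HCl pH 8, 0.01% Tween 20. Started with 1 mM NAD+ and 30 uM prostaglandin E2; NADH fluorescence (360/450 nm) read 5 times over 30-s intervals, last minus first.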
Luc counter – Kinase-Glo luciferase inhibition (counter-screen) | Q27757 | Kinase-Glo luciferase, ATP luminescence, 8 min | Potency, µM (top dose mostly 38.3 µM), inactives show at the top dose activity change, negative = inhibition, actives largely listed as inhibitors | hit rate 0.28% among 200,000; active means well fitted inhibition curve with a large enough effect; inconclusive means small, poorly fitted or top-dose-only effect; further: potency means the concentration at half of the fitted maximal effect; nearly all actives have a fitted effect of over 60% in size
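Compound is pinned into ATP-containing buffer (10 uM ATP, imidazole pH 7.2, 7 mM MgCl2). Kinase-Glo luciferase reagent is then added. Light output is recorded following an 8-min room-temperature incubation.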
An asterisk follows results filed as active; [ ] = another dose, or the depositor's remark. An excerpt weighted towards active compounds, which were near 10% of everything screened. Unless noted, the call rests on the fitted dose curve; in most records, active means well fitted inhibition curve with a large enough effect (not every such curve was filed as active); inconclusive means small, poorly fitted or top-dose-only effect, or another doubt; inactive means no such curve, though single readings can be large or run the other way. Unless noted, on the % scale 0 is the no-effect control and ±100 the full control effect.

Cc1ccc(NC(=O)CSc2nnc(-c3n[nH]c4ccccc34)n2-c2ccccc2)c(C)c1 was read as ALDH1A1 block 20µM*, LMNA splice mod inconclusive, PNC assembly inh inconclusive, HPGD inh -12% and Luc counter 0%.
Cc1ccc(C(=O)N/N=C/c2cn(Cc3ccccc3)c3ccccc23)cn1 was read as ALDH1A1 block 13µM*.
Screening Cc1cccn2c(CN(C)CC3CCCCO3)c(C(=O)N3CCCCC3)nc12 (stereo not drawn) returned ALDH1A1 block 0.2µM*.
Screening O=C1CCCc2c1cc(C(=O)Nc1ccc(Br)cn1)c(=O)n2-c1ccccc1 returned ALDH1A1 block inconclusive, LMNA splice mod 5%, PNC assembly inh -8, HPGD inh 35µM* and Luc counter 2%.
Screening O=C(CC(SCCO)c1ccc(F)cc1)c1ccco1 (stereo not drawn) returned ALDH1A1 block 28µM*, LMNA splice mod inconclusive, PNC assembly inh 23, HPGD inh -27% and Luc counter -20%.
Screening N#Cc1ccc(C23CC4(C2)[C@H](CN(Cc2cccnc2)[C@@H]4c2ccccc2)C3c2ccc(C(F)(F)F)cc2)cc1 (stereo partly drawn) returned ALDH1A1 block 1%, HPGD inh -7% and Luc counter 0%.
Screening Cc1ccc(C)c(N2CCN(C(=O)c3cc4c(=O)n(Cc5ccco5)ccc4nc3C)CC2)c1 returned LMNA splice mod -6%[46 µM].
`COc1cccc(OC)c1C(=O)NC(=S)NNC(=O)[C@H]1C[C@@H]1c1ccccc1` gave ALDH1A1 block 3%.
CC1=C(C(=O)Nc2cccnc2)C(c2ccccn2)n2nnnc2N1 (stereo not drawn) was read as ALDH1A1 block 14µM*, LMNA splice mod -7%, PNC assembly inh 34, HPGD inh -17% and Luc counter -2%.
Screening CC(C)Oc1ccc(C(=O)N2CCN(CCc3ccccn3)CC2)cc1 returned LMNA splice mod 23%[46 µM].
Screening CC1(C)CC(NC(=O)c2coc(=O)c(Br)c2)CC(C)(C)N1 returned ALDH1A1 block inconclusive, LMNA splice mod 28%, PNC assembly inh -100*, HPGD inh -14% and Luc counter 11%.
Screening CC(C)(C)C1CCC(=NNc2ccc(S(N)(=O)=O)cc2[N+](=O)[O-])CC1 (stereo not drawn) returned ALDH1A1 block -14%, LMNA splice mod -7%, PNC assembly inh -19, HPGD inh -18% and Luc counter -2%.
Screening CCC(=O)C1=C(c2ccc(F)cc2)N(C(=O)CC)n2c(nnc2C2CCCCC2)S1 returned LMNA splice mod -13%[46 µM].
For O=C(CN(Cc1ccccc1Cl)C(=O)c1ccc(CN2CCOCC2)o1)NCc1ccccc1 the results were ALDH1A1 block 13µM*, LMNA splice mod -3%, PNC assembly inh inconclusive, HPGD inh -11% and Luc counter 2%.
COCc1nnc(NC(=O)CSCc2ccccc2)s1 was read as ALDH1A1 block 18µM*, LMNA splice mod 2%, PNC assembly inh 76, HPGD inh inconclusive and Luc counter -4%.
COc1ccc(CCNC(=O)CC2SC(=NCCc3ccccc3)NC2=O)cc1 (stereo not drawn) was read as ALDH1A1 block 28µM*, LMNA splice mod -10%, PNC assembly inh 6, HPGD inh -8% and Luc counter 0%.
`COc1ccc(NC(=O)Cn2c(SCc3ccc(F)cc3)nc3cccnc32)cc1OC` gave LMNA splice mod 18%[46 µM].
Screening Cc1cnc(C)c(N2CCN(Cc3nc(-c4cccc(F)c4F)oc3C)CC2)n1 returned ALDH1A1 block -6%, LMNA splice mod -1%[46 µM] and Luc counter -2%.
`Cc1c(/C=N\NC(=O)c2ccc([N+](=O)[O-])cc2)cnn1C` gave ALDH1A1 block 3%, LMNA splice mod -5%, PNC assembly inh -109*, HPGD inh -11% and Luc counter -5%.
`N[C@H](C(=O)O)[C@@H](O)c1cnc[nH]1` gave ALDH1A1 block -3%[13.5 µM], HPGD inh -4% and Luc counter -2%[7.66 µM].
`O=C1/C(=C\c2ccc([N+](=O)[O-])cc2)CCc2ccccc21` gave ALDH1A1 block 8%, LMNA splice mod -4%, PNC assembly inh 78, HPGD inh -3% and Luc counter 13µM*.
Screening CN(C)C(=O)c1ccc(-c2nccc(N(C)Cc3ccco3)n2)cc1 returned ALDH1A1 block inconclusive and LMNA splice mod 18%.
COc1ccc(S(=O)(=O)Nc2nnc(CC(C)(C)C)s2)cc1 was read as ALDH1A1 block 11µM*, LMNA splice mod 27%[46 µM] and Luc counter -1%.
`Cc1cccc(NC(=O)C2C3C=CC(C4CC34)C2C(=O)O)c1` (stereo not drawn) gave ALDH1A1 block -7%, LMNA splice mod -9%, PNC assembly inh -119*, HPGD inh -21% and Luc counter -2%.
Screening O=C(COCc1cc(-c2cccs2)on1)Nc1ccc(OC(F)(F)F)cc1 returned LMNA splice mod 10%[46 µM].
For CC1(C)CC(=O)C(C(N)=NC(=O)c2ccccc2)=C(O)C1 the results were ALDH1A1 block 10µM* and Luc counter -1%.
CC(/C=N\NC(=O)CN1CCN(Cc2ccccc2)CC1)=C\c1ccco1 was read as ALDH1A1 block inconclusive, LMNA splice mod -3%, PNC assembly inh 9, HPGD inh -16% and Luc counter 0%.
Screening O=C1CCCC/C1=C\Nc1ccc(O)cc1 returned ALDH1A1 block 14µM*, LMNA splice mod -26%, PNC assembly inh -117*, HPGD inh -23% and Luc counter -12%.
`CCCn1nc(C(=O)Nc2ccc(S(=O)(=O)Nc3nccs3)cc2)c2ccccc2c1=O` gave ALDH1A1 block inconclusive, LMNA splice mod -4%, PNC assembly inh 3, HPGD inh -8% and Luc counter -5%.
Screening Cc1ccc([N+](=O)[O-])cc1NC(=S)NC(=O)CC(C)(C)C returned ALDH1A1 block -14%, LMNA splice mod 22%, PNC assembly inh 3, HPGD inh 16µM* and Luc counter -2%.
For CCc1ccccc1NC(=O)CSC1=C(C#N)C(c2ccc3c(c2)OCO3)C2=C(CCCC2=O)N1 (stereo not drawn) the results were ALDH1A1 block 25µM*, LMNA splice mod 0%, PNC assembly inh inconclusive, HPGD inh -20% and Luc counter -4%.
For C=CCN1C(=O)/C(=C/c2ccc(OC(C)=O)c(OCC)c2[N+](=O)[O-])SC1=S the results were ALDH1A1 block -3% and Luc counter inconclusive.
Screening CC(C)CC(NC(=O)C1CCCN1C(=O)OC(C)(C)C)C(=O)NCC(N)=O (stereo not drawn) returned ALDH1A1 block 12%, LMNA splice mod -2%, PNC assembly inh inconclusive, HPGD inh -8% and Luc counter 1%.
COC(=O)c1c(-c2cccs2)csc1NC(=O)COc1ccccc1 was read as LMNA splice mod 2%[46 µM].
Screening COC(=O)c1c(NC(=O)CCNCc2ccco2)sc2c1CCC2 returned ALDH1A1 block 24µM*.
